Consider 50 compounds from PubChem BioAssay AID743019 (Broad Institute, 2013).

Each structure is given as a SMILES string. The campaign covered roughly 1,000 compounds. About 25 (2%) were called active.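 The calls were made as follows: active = rising signal whose fitted curve reaches the 0.54 level within the top valid dose, showing a melting point (actives reach about 13 µM in these data); inactive = the rest, including activity in the opposite direction.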 These entries were drawn from the full list.

This experiment in a line: SYPRO orange dye artefact, no FGF22 present – biochemical, cherry-picked samples, RT-PCR instrument, artefact control for FGF22 binder project, dose response (AID 743019). Also: value is where the raw curve crosses a fixed level and not half-maximal. As to conditions: compound-only SYPRO orange thermal shift counter-screen, no protein; at 38 µM (top of the series) unless noted. For orientation: Counterscreens check selectivity or assay interference.
Consider `COc1cc([N+](=O)[O-])ccc1NC(=O)CN1CCCC1`, for which the outcome was inactive.
Take `C[C@H]1CN([C@@H](C)CO)C(=O)Cc2cc(NC(=O)Cc3cn(C)c4ccccc34)ccc2O[C@@H]1CN(C)Cc1ccccc1`: the outcome was “inactive [at 42 µM]”.
With `Cc1ccc(S(=O)(=O)N(C)C[C@@H]2Oc3cc(C4=CCCC4)ccc3S(=O)(=O)N([C@@H](C)CO)C[C@@H]2C)cc1` the entry was “inactive [at 42 µM]”; with `O=C(NN1C(=O)C2C3C=CC(O3)C2C1=O)c1ccccc1` (stereo not given), “inactive”.
`O=C(N[C@@H]1C=C[C@H](CC(=O)N2CCCCC2)O[C@H]1CO)c1cccc(F)c1`: the outcome was inactive.
`CCn1ccnc1CN(C)C(=O)c1ccc2nc(Cc3ccc(OC)cc3)oc2c1`: the result was inactive.
With `C[C@@H]1CN([C@@H](C)CO)S(=O)(=O)c2ccc(-c3ccncc3)cc2O[C@@H]1CN(C)C(=O)Nc1ccc(F)cc1` the entry was “inactive”; with `O=C(N/N=C/c1ccc([N+](=O)[O-])cc1)c1c[nH]c2ccccc12`, “inactive”; with `COc1ccccc1NC(=O)N1[C@H](C#N)[C@H](c2ccccc2)[C@H]1CO`, “inactive [at 42 µM]”.
Then `O=C(NCCc1c[nH]c2ccccc12)C(=O)NCC1CCCO1` (stereo not given), with “inactive”; and `O=C(c1ccccc1F)N1CC(=O)N2[C@H](C1)[C@H](c1ccc(-c3ccc(F)cc3)cc1)[C@@H]2CO`, with “inactive [at 42 µM]”; and `CS(=O)(=O)c1ccc2nc(NC(=O)c3ccc(Cl)nc3)sc2c1`, with “inactive”.
For the compound `OC[C@H]1[C@H](c2ccc(-c3cccnc3)cc2)[C@H]2CN(Cc3ccccn3)CCCCN21`, the result was inactive.
For `O=C(Nc1ccccc1F)N1[C@H](CO)[C@H]2c3ccccc3NC[C@H]21`, the outcome is “inactive [at 42 µM]”.
Then `NS(=O)(=O)c1cccc(NC(=O)COC(=O)c2cc([N+](=O)[O-])ccc2N2CCCC2)c1`, with “inactive”; and `Cc1ccc(NC(=O)Nc2cccnc2)cc1`, with “inactive”.
Then `O=C(N/N=C/c1ccc(Cl)c(Cl)c1)c1ccc2nc[nH]c2c1`, with “inactive”; and `Cc1ccc(S(=O)(=O)Nc2nc3ccccc3s2)cc1[N+](=O)[O-]`, with “inactive”.
Then `O=C(Nc1nnc(-c2ccccc2F)s1)c1ccccc1F`, with “inactive”.
With `O=C(C[C@H]1CC[C@H]2[C@@H](COC[C@H](O)CN2S(=O)(=O)c2cccc(Cl)c2)O1)Nc1ccccc1`, the outcome was “inactive [at 42 µM]”.
As for `COCCN(C(=O)C(C)C)c1nnc(-c2ccc(C(C)(C)C)cc2)s1`, the result was inactive.
Then `C[C@H]1CN([C@@H](C)CO)S(=O)(=O)c2ccc(C3=CCCC3)cc2O[C@H]1CN(C)C(=O)Nc1ccc2c(c1)OCO2`, with “inactive [at 42 µM]”; and `COc1ccc(-c2cc(=O)oc3cc(OCC(=O)N[C@@H](Cc4c[nH]c5ccccc45)C(=O)O)ccc23)cc1`, with “inactive”.
`O=S(=O)(ON(c1ccccc1)S(=O)(=O)c1ccccc1)c1ccccc1`: the result was inactive.
For `O=C(Cc1cccnc1)N[C@H]1CC[C@H](CCn2cc(-c3ccccc3F)nn2)O[C@H]1CO`, the outcome was inactive.
With `CC(=O)Nc1ccc(S(=O)(=O)N(CCc2ccccc2)CC(=O)N/N=C/c2ccc(C(=O)O)cc2)cc1` the entry was “inactive”; with `CCCOc1ccc(NC(=O)CC2C(=O)N(C)C(=S)N2Cc2ccc3c(c2)OCO3)cc1` (stereo not given), “inactive”; with `CC(C)NC(=O)N1C[C@@H]2[C@H](c3ccccc31)[C@H](CO)N2C(=O)c1ccccn1`, “inactive [at 42 µM]”.
Then `O=C(N/N=C/c1ccc(OCc2ccccc2)cc1)c1ccc(O)cc1`, with “inactive”; and `C[C@@H]1CCCCO[C@@H](CN(C)Cc2ccncc2)[C@H](C)CN([C@H](C)CO)C(=O)c2cc(NC(=O)Cc3ccccc3)ccc2O1`, with “inactive”.
With `Cc1cccc(S(=O)(=O)N2C[C@@H](O)COC[C@H]3O[C@H](CC(=O)Nc4ccc(-c5ccccc5)cc4)CC[C@@H]32)c1` the entry was “inactive [at 42 µM]”; with `CN1C(=O)c2cccc3c(N)ccc(c23)C1=O`, “inactive”.
Regarding `CN1C(=O)c2cc(NC(=O)c3cccc(F)c3)ccc2OC[C@@H]2O[C@H](CC(=O)N3CCc4ccccc4C3)CC[C@@H]21`, the outcome was inactive.
Then `COc1ccccc1C(=O)NNC(=O)c1ccc(NC(=O)c2ccccc2)cc1`, with “inactive”; and `C[C@@H]1CN([C@H](C)CO)S(=O)(=O)c2ccc(-c3ccncc3)cc2O[C@@H]1CN(C)C(=O)Nc1ccc(C(F)(F)F)cc1`, with “inactive”; and `Cc1c(CCO)sc[n+]1CC(=O)OC12CC3CC(CC(C3)C1)C2`, with “inactive”.
Consider `COc1ccc(-c2ccc([C@H]3[C@H]4CN(C(=O)c5ccc6c(c5)OCO6)CCCCN4[C@H]3CO)cc2)cc1`, for which the outcome is “inactive [at 42 µM]”.
Then `CC(=O)N1c2ccc(S(=O)(=O)N3CCC(C(=O)NCc4ccc(F)cc4)CC3)cc2CC1C` (stereo not given), with “inactive”; and `CC(C)NC(=O)N(C)C[C@@H]1Oc2c(NC(=O)c3nc4ccccc4s3)cccc2C(=O)N([C@H](C)CO)C[C@H]1C`, with “inactive [at 42 µM]”; and `CCCCN1CC(N2CCN(Cc3cccc(C)c3)CC2)CS1(=O)=O` (stereo not given), with “inactive”.
As for `Cc1ccc(NC(=O)O/N=C/c2cccc([N+](=O)[O-])c2)cc1`, the result was inactive.
`CC(=O)NC[C@@H]1[C@@H](c2ccccc2)[C@@H](CO)N1C(=O)Cc1cccnc1`: the outcome was “inactive [at 42 µM]”.
Take `O=C(COc1ccc([N+](=O)[O-])cc1)Nc1cccc(C(=O)Nc2ccccc2C(=O)O)c1`: the outcome was inactive.
As to `CC(C)(C)N1C(=O)c2c(C(=O)OCc3ccccc3)[nH]c(-c3ccccc3)c2C1=O`, the outcome was inactive.
`COc1cc(NC(=O)c2ccc3c(c2)OCO3)ccc1NC(=O)c1cccs1`: the outcome was inactive.
Consider `O=C(C[C@H]1C[C@@H]2c3cc(NC(=O)Nc4ccc(C(F)(F)F)cc4)ccc3O[C@@H]2[C@@H](CO)O1)NCC1CC1`, for which the outcome is “inactive [at 10 µM]”.
For `CNC[C@@H]1Oc2ccc(NC(=O)C3CCCCC3)cc2C(=O)N([C@@H](C)CO)C[C@H]1C`, the result was inactive.
With `COCC(=O)Nc1ccc2c(c1)OC[C@H](C)N(C)C[C@@H](C)[C@@H](OC)CN(C)C2=O`, the outcome was “inactive [at 42 µM]”.
Then `O=C(N/N=C/c1c[nH]c2ccccc12)c1cc2ccccc2o1`, with “inactive”.
On to `Cc1ccc(S(=O)(=O)NCCC(=O)Nc2ccc(C)c(Cl)c2)cc1C`, for which the result was inactive.
